Laboratory results reported in the supplement of paper PMC10849652.
About 8,800 targets were measured; listed, in parts, are those with a hit and a random draw of the rest. About 0.5% of all pairs of compound and target were hits.

Tests used:
Test in all cases: log2 fold change, soluble protein after heating vs DMSO (PISA); higher = thermal stabilisation; K562 lysate, 10 uM; active = over 0.2 and 3.5 SD of the protein, either way, in both replicates (recomputed)
vemurafenib = compound: CCCS(=O)(=O)Nc1ccc(F)c(C(=O)c2c[nH]c3ncc(-c4ccc(Cl)cc4)cc23)c1F [vemurafenib]
Procedure, shortened: (§1)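 Thermal stability, expressed as log-two fold change relative to solvent controls, is given from duplicates. Crude K562 extract in PBS pH 7.4 with 1 mM MgCl2, at 1 mg/mL protein, was treated with 10 μM compound for 30 min and heated in aliquots for 3 min across 48°C-58°C. After pooling, adjustment to 0.5% NP-40 at 4°C and centrifugation at 21,000xg for 90 min, supernatant protein was measured by TMTpro 16plex LC-MS/MS with channel sums equalised.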

[1] = compound: CCCS(=O)(=O)Nc1ccc(F)c(C(=O)c2c[nH]c3ncc(Cl)cc23)c1F
Procedure, shortened: as §1

barasertib = compound: CCN(CCCOc1ccc2c(Nc3cc(CC(=O)Nc4cccc(F)c4)[nH]n3)ncnc2c1)CCOP(=O)(O)O [barasertib]
Procedure, shortened: as §1

[2] = compound: CC[C@@H]1C(=O)N(C)c2cnc(Nc3ccc(C(=O)NC4CCN(C)CC4)cc3OC)nc2N1C1CCCC1
Procedure, shortened: as §1

volasertib = compound: CC[C@@H]1C(=O)N(C)c2cnc(Nc3ccc(C(=O)N[C@H]4CC[C@H](N5CCN(CC6CC6)CC5)CC4)cc3OC)nc2N1C(C)C [volasertib]
Procedure, shortened: as §1

[3] = compound: CCn1c(C(=O)N(C2CC2)C2CC2)cc2c3c(ncn3C)c(Nc3cc(C)n(C)n3)nc21
Procedure, shortened: as §1

[4] = compound: CCn1cc(-c2ccnc3[nH]c(-c4cccc(CN(C)C)c4)cc23)c(-c2ccc(NC(=O)N(C)C)cc2)n1
Procedure, shortened: as §1

[5] = compound: CN1CCC(CNc2ccc3ncc(-c4cccc(OC(F)(F)F)c4)n3n2)CC1
Procedure, shortened: as §1

saracatinib = compound: CN1CCN(CCOc2cc(OC3CCOCC3)c3c(Nc4c(Cl)ccc5c4OCO5)ncnc3c2)CC1 [saracatinib]
Procedure, shortened: as §1

sotrastaurin = compound: CN1CCN(c2nc(C3=C(c4c[nH]c5ccccc45)C(=O)NC3=O)c3ccccc3n2)CC1 [sotrastaurin]
Procedure, shortened: as §1

Measured: log2 fold change

NARF (UniProt Q9UHQ1)
UniProt Q9UHQ1, sequence (Q9UHQ1 whole entry, looked up): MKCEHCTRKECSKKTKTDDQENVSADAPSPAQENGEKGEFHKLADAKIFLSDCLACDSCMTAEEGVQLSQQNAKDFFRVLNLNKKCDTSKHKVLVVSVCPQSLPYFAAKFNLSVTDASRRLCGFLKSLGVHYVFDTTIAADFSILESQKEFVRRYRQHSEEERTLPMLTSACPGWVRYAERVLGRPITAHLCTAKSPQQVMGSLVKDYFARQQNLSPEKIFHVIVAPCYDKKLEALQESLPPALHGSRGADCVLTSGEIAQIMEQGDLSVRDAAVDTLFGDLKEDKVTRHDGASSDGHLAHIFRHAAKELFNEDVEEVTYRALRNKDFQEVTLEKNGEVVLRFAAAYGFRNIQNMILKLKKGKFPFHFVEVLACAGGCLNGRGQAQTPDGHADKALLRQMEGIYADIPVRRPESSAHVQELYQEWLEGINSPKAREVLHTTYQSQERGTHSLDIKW
inactive: vemurafenib 0.035 | [1] 0.035 | barasertib 0.028 | [2] 0.011 | volasertib 0.135 | [3] -0.025 | [4] -0.055 | [5] 0.014 | saracatinib 0.023 | sotrastaurin 0.049

PAK1 (UniProt Q13153)
inactive: vemurafenib -0.013 | [1] 0.001 | barasertib -0.001 | [2] -0.002 | volasertib 0.023 | [3] -0.011 | [4] 0.013 | [5] 0.06 | saracatinib 0 | sotrastaurin -0.054

PAXBP1 (UniProt Q9Y5B6)
inactive: vemurafenib 0.072 | [1] 0.006 | barasertib 0.07 | [2] -0.008 | volasertib -0.058 | [3] 0.042 | [4] 0.043 | [5] 0.004 | saracatinib 0.02 | sotrastaurin 0.025

NDC1 (UniProt Q9BTX1)
inactive: vemurafenib 0.053 | [1] -0.051 | barasertib 0.075 | [2] 0.081 | volasertib 0.016 | [3] -0.02 | [4] -0.3 | [5] 0.155 | saracatinib 0.032 | sotrastaurin 0.011

NCKAP1L (UniProt P55160)
inactive: vemurafenib -0.14 | [1] 0.032 | barasertib 0.131 | [2] -0.068 | volasertib 0.004 | [3] -0.049 | [4] -0.025 | [5] -0.082 | saracatinib -0.083 | sotrastaurin 0.032

MTA2 (UniProt O94776)
inactive: vemurafenib 0.007 | [1] 0.018 | barasertib 0.026 | [2] 0.03 | volasertib -0.008 | [3] 0.025 | [4] -0.021 | [5] -0.031 | saracatinib 0.015 | sotrastaurin 0.042

NCOR1 (UniProt O75376)
inactive: vemurafenib -0.005 | [1] -0.01 | barasertib 0.018 | [2] 0.043 | volasertib 0.002 | [3] -0.014 | [4] -0.002 | [5] -0.033 | saracatinib 0.006 | sotrastaurin 0.006

NAT1 (UniProt P18440)
inactive: vemurafenib 0.04 | [1] -0.003 | barasertib -0.104 | [2] 0.003 | volasertib 0.009 | [3] -0.012 | [4] -0.149 | [5] -0.014 | saracatinib -0.001 | sotrastaurin 0.078

PAN2 isoform 2 (UniProt Q504Q3)
inactive: vemurafenib 0.072 | [1] 0.031 | barasertib 0.03 | [2] 0.041 | volasertib -0.132 | [3] 0.031 | [4] 0.006 | [5] -0.04 | saracatinib -0.021 | sotrastaurin 0.018

NFKBIE (UniProt O00221)
inactive: vemurafenib 0.046 | [1] 0.051 | barasertib 0.174 | [2] 0.081 | volasertib -0.106 | [3] -0.024 | [4] -0.07 | [5] -0.045 | saracatinib -0.123 | sotrastaurin -0.025

MTA3 (UniProt Q9BTC8)
inactive: vemurafenib 0.019 | [1] 0.002 | barasertib 0.017 | [2] 0.023 | volasertib -0.022 | [3] -0.055 | [4] -0.017 | [5] -0.097 | saracatinib 0.036 | sotrastaurin -0.006

N4BP2 (UniProt Q86UW6)
UniProt Q86UW6, sequence (Q86UW6 whole entry, looked up): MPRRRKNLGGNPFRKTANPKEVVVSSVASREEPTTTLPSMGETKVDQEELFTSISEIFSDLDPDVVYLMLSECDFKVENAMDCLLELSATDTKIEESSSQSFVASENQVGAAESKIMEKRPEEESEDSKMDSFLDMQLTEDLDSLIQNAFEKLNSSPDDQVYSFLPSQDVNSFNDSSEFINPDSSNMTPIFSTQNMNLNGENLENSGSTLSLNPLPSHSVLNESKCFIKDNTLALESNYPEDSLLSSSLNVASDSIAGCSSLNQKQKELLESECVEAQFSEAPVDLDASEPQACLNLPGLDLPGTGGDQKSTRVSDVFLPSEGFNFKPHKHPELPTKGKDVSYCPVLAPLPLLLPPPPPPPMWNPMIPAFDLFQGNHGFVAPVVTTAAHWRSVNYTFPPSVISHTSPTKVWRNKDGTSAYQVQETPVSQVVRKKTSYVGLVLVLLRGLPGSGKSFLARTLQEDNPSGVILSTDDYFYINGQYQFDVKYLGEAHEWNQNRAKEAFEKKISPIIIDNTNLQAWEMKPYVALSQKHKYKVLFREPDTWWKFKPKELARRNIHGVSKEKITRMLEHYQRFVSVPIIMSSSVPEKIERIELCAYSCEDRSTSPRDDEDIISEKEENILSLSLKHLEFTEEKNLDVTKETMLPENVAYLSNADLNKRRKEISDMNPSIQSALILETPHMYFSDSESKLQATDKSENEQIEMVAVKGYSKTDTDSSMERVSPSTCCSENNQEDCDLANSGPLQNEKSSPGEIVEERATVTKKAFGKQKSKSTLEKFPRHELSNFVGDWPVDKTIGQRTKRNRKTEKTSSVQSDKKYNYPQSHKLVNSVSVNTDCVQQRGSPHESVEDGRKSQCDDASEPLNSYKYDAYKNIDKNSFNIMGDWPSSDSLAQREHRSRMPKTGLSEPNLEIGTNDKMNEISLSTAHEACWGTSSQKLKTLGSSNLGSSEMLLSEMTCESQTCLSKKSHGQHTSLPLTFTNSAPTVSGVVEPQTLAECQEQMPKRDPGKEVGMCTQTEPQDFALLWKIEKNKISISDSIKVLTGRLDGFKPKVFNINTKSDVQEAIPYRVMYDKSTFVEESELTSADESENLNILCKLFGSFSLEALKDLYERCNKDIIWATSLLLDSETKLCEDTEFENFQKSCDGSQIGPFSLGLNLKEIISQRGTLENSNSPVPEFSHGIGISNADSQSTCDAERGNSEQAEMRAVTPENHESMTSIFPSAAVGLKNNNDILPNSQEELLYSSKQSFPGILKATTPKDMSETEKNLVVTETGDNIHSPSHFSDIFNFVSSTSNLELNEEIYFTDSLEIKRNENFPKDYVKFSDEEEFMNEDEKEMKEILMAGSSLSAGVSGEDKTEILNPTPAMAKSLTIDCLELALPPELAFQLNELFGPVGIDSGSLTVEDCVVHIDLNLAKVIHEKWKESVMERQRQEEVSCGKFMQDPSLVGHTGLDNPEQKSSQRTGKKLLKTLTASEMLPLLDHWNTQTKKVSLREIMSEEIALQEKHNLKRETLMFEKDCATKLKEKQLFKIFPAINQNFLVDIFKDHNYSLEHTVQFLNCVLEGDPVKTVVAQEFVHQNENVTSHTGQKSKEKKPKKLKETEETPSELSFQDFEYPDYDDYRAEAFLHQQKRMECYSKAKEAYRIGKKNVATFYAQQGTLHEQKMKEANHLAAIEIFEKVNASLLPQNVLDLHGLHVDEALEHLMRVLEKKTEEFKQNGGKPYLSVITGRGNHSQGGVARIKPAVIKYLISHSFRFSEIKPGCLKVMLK
inactive: vemurafenib -0.001 | [1] 0.052 | barasertib -0.018 | [2] 0.029 | volasertib -0.014 | [3] 0 | [5] 0.029 | saracatinib 0.018 | sotrastaurin 0.05
active: [4] -0.336

NCAPD3 (UniProt P42695)
inactive: vemurafenib -0.032 | [1] 0.047 | barasertib 0.06 | [2] -0.013 | volasertib -0.088 | [3] 0.035 | [4] 0.068 | [5] -0.015 | saracatinib 0.008 | sotrastaurin 0.003

NAA38 isoform 2 (UniProt Q9BRA0)
UniProt Q9BRA0, sequence (Q9BRA0 whole entry, looked up): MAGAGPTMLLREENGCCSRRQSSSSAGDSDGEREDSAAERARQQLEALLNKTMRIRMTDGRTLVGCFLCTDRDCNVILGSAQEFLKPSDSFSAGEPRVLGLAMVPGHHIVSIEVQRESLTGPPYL
active: [4] -0.461
inactive: vemurafenib 0.049 | [1] 0.014 | barasertib 0.09 | [2] -0.012 | volasertib 0.025 | [3] 0.04 | [5] 0.201 | saracatinib 0.042 | sotrastaurin -0.079

NCK1 (UniProt P16333)
inactive: vemurafenib 0.049 | [1] 0.003 | barasertib -0.008 | [2] 0.068 | volasertib -0.011 | [3] -0.025 | [4] 0.067 | [5] -0.05 | saracatinib 0.015 | sotrastaurin 0.014

OSGEP (UniProt Q9NPF4)
inactive: vemurafenib 0.003 | [1] 0.026 | barasertib 0.031 | [2] -0.059 | volasertib -0.037 | [3] -0.03 | [4] -0.065 | [5] 0.026 | saracatinib -0.006 | sotrastaurin -0.008

NTPCR (UniProt Q9BSD7)
inactive: vemurafenib 0.055 | [1] -0.001 | barasertib 0.016 | [2] 0.005 | volasertib -0.066 | [3] 0.032 | [4] -0.038 | [5] -0.021 | saracatinib -0.009 | sotrastaurin 0.011

NUF2 (UniProt Q9BZD4)
inactive: vemurafenib -0.01 | [1] 0.016 | barasertib 0.048 | [2] -0.126 | volasertib -0.029 | [3] 0.016 | [4] -0.069 | [5] -0.101 | saracatinib 0.032 | sotrastaurin 0.03

NNMT (UniProt P40261)
inactive: vemurafenib 0.024 | [1] -0.036 | barasertib -0.059 | [2] 0.008 | volasertib 0.056 | [3] 0.015 | [4] -0.062 | [5] 0.03 | saracatinib -0.043 | sotrastaurin 0.021

OSBPL6 isoform 5 (UniProt Q9BZF3)
inactive: vemurafenib -0.026 | [1] -0.021 | barasertib -0.015 | [2] -0.052 | volasertib -0.072 | [3] 0.015 | [4] -0.004 | [5] 0.084 | saracatinib -0.009 | sotrastaurin -0.035

OSBP (UniProt P22059)
inactive: vemurafenib -0.052 | [1] -0.007 | barasertib -0.004 | [2] -0.076 | volasertib -0.091 | [3] 0.041 | [4] -0.045 | [5] -0.032 | saracatinib 0.011 | sotrastaurin 0.026

NIPBL (UniProt Q6KC79)
UniProt Q6KC79, sequence (Q6KC79 whole entry, looked up): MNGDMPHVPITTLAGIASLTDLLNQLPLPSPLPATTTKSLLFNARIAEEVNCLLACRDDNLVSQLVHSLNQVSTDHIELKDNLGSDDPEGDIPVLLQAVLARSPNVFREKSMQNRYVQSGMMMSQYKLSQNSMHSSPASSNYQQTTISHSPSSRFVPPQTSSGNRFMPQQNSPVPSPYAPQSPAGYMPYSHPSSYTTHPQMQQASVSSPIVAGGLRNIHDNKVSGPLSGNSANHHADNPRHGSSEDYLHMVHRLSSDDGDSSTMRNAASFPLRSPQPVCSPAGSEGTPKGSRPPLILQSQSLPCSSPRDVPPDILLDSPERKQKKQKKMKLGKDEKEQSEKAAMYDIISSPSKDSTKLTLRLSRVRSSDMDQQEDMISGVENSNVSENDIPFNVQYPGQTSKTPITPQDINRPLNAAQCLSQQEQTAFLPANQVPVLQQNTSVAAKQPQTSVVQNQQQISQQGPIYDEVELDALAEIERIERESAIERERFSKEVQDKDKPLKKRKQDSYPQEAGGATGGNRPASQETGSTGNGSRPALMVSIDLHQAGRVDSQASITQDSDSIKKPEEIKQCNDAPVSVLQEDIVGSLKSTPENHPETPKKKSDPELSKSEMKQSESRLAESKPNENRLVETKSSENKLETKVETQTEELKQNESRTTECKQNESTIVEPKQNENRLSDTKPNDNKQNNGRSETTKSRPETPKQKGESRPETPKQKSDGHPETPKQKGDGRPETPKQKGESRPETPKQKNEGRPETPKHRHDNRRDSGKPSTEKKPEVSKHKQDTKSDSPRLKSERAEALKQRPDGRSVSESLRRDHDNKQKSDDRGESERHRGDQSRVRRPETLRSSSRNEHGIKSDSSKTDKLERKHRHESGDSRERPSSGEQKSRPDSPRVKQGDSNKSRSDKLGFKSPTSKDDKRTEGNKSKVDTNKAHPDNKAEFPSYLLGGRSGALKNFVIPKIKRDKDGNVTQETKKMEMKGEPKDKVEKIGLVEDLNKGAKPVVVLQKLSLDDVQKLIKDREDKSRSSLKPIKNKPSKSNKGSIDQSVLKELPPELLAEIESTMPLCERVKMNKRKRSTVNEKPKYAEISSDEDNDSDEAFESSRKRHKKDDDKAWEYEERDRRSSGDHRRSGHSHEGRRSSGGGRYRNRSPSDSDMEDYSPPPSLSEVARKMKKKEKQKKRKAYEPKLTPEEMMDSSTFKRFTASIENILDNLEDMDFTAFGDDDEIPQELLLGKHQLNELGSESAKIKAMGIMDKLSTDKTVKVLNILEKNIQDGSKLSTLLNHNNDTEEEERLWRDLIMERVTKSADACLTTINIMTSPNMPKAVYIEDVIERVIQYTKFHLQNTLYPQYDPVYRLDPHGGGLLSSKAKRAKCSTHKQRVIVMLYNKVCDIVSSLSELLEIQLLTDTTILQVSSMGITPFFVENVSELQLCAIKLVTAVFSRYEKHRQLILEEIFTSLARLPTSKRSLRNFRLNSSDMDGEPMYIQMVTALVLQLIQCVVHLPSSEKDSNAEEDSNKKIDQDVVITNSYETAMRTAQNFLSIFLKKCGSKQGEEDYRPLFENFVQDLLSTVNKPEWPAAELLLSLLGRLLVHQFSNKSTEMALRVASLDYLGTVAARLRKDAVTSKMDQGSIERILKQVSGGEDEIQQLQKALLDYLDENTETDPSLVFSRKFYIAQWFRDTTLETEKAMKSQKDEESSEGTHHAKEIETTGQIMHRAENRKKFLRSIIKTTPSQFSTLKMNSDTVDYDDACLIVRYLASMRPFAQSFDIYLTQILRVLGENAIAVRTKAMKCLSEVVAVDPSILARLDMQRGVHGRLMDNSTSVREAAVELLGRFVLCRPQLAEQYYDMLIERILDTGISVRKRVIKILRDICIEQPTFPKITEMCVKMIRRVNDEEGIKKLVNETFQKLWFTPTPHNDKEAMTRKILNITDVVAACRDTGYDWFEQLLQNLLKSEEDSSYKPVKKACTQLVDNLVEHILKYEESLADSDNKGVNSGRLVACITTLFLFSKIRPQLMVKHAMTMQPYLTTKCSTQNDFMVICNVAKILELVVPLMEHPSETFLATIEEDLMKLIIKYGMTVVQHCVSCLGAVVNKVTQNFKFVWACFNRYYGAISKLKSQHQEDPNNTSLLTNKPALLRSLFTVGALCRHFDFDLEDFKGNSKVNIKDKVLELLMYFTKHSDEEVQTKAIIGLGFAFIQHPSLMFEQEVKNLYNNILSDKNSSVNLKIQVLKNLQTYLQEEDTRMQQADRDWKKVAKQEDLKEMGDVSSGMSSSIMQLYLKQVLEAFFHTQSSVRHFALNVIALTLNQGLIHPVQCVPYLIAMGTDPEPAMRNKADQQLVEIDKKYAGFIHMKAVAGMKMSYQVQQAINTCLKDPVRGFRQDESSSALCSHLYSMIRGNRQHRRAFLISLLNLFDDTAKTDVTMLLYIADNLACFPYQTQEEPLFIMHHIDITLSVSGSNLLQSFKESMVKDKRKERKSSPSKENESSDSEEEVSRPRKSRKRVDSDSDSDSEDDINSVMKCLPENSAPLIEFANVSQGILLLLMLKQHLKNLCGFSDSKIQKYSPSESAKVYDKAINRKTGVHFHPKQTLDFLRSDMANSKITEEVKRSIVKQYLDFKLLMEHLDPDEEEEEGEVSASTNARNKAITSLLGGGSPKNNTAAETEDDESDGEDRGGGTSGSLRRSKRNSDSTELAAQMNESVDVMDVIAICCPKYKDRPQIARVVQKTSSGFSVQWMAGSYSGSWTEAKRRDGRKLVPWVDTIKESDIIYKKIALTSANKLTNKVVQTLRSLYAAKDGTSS
inactive: vemurafenib -0.015 | [1] 0.091 | barasertib 0.017 | [2] -0.081 | volasertib -0.048 | [3] 0.04 | [4] -0.004 | [5] -0.042 | saracatinib -0.001 | sotrastaurin 0.004

MRPS31 (UniProt Q92665)
inactive: vemurafenib 0.043 | [1] -0.001 | barasertib -0.011 | [2] 0.041 | volasertib -0.004 | [3] -0.026 | [4] -0.046 | [5] 0.034 | saracatinib 0.014 | sotrastaurin 0.021

NUDT5 (UniProt Q9UKK9)
active: [5] 0.27
inactive: vemurafenib -0.019 | [1] -0.001 | barasertib -0.042 | [2] 0.043 | volasertib 0.015 | [3] -0.054 | [4] -0.267 | saracatinib -0.022 | sotrastaurin 0.034

N6AMT1 (UniProt Q9Y5N5)
inactive: vemurafenib 0.201 | [1] -0.016 | barasertib 0.113 | [2] 0.005 | volasertib -0.04 | [3] 0.006 | [4] -0.047 | [5] -0.048 | saracatinib 0.019 | sotrastaurin 0.038

MRPL51 (UniProt Q4U2R6)
inactive: vemurafenib 0.032 | [1] 0.028 | barasertib 0 | [2] -0.044 | volasertib 0.022 | [3] 0.038 | [4] -0.309 | [5] 0.16 | saracatinib 0.02 | sotrastaurin 0.008

NADK2 (UniProt Q4G0N4)
inactive: vemurafenib 0.024 | [1] -0.013 | barasertib 0.034 | [2] 0.078 | volasertib 0.008 | [3] -0.016 | [4] -0.019 | [5] 0.02 | saracatinib -0.035 | sotrastaurin -0.036

NACC1 (UniProt Q96RE7)
inactive: vemurafenib -0.039 | [1] -0.003 | barasertib 0.039 | [2] -0.027 | volasertib 0.008 | [3] 0.004 | [4] -0.059 | [5] -0.003 | saracatinib -0.016 | sotrastaurin 0.034

MRPL58 (UniProt Q14197)
inactive: vemurafenib 0.104 | [1] -0.017 | barasertib 0.033 | [2] -0.033 | volasertib -0.043 | [3] 0.004 | [4] 0.148 | [5] -0.151 | saracatinib 0.04 | sotrastaurin 0.019

NCAPG2 (UniProt Q86XI2)
inactive: vemurafenib 0.015 | [1] 0.044 | barasertib 0.016 | [2] -0.055 | volasertib -0.006 | [3] 0.025 | [4] -0.139 | [5] 0.074 | saracatinib 0.027 | sotrastaurin 0.027
